Our source for the outcome values is PubChem BioAssay AID743150 (Broad Institute, 2013).

Results with a measured potency or affinity are listed apart. The source made the active and inactive calls. The rule behind the calls is not given here.

The nature of the experiment: cytotoxicity in OVCAR4 cells, dose response, cytotoxicity control for PAX8 inhibitor project, cell-based, plate reader, dry powder, SA11 (AID 743150). The following applies: series mostly up to 35 µM.
Regarding `CC(C)c1cc(C(=O)OCC(=O)N2CCN(C(=O)c3ccco3)CC2)c(O)c(C(C)C)c1`, the result was inactive.
As to `CCCC#Cc1ccc([C@@H]2[C@H](C#N)N(S(=O)(=O)c3cccc(F)c3)[C@H]2CO)cc1`, the result was inactive.
On to `COc1ccccc1C#Cc1ccc([C@H]2[C@@H](CO)N(C(=O)C3CCCC3)[C@H]2C#N)cc1`, for which the call was inactive.
Under `COc1cccc(C#Cc2ccc([C@H]3[C@@H](C#N)N(C(=O)c4ccccn4)[C@@H]3CO)cc2)c1` stands “inactive”; under `CC(=O)N1CCOc2ccc(S(=O)(=O)N3CCN(c4cccc(C(F)(F)F)c4)CC3)cc21`, “inactive”.
Under `C[C@H](CO)N1C[C@H](C)[C@@H](CN(C)Cc2ccc(-c3ccccc3)cc2)Oc2ccc(NC(=O)C3CC3)cc2CC1=O` stands “inactive”; under `Cc1nc2sc(C(c3ccco3)N3CCN(C(c4ccccc4)c4ccccc4)CC3)c(O)n2n1` (stereo unspecified), “inactive”; under `COc1cccc(C#Cc2ccc([C@H]3[C@@H](CO)N(C(=O)c4ccccn4)[C@H]3C#N)cc2)c1`, “inactive”.
Under `COc1cccc(C#Cc2ccc([C@@H]3[C@@H](C#N)N(C(=O)C4CCCCC4)[C@@H]3CO)cc2)c1` stands “inactive”.
Turning to `Cc1ccc(S(=O)(=O)Nc2ccc3c(c2)nc(CCN2CCCC2)n3C)cc1`, the compound was classed as inactive.
The same measure for `COc1ccc(S(=O)(=O)N2CCCCN3[C@H](CO)[C@H](c4ccc(C#CC(C)C)cc4)[C@H]3C2)cc1`: “inactive”; for `O=C(C[C@@H]1C[C@H]2c3cc(NS(=O)(=O)c4ccc(F)cc4)ccc3O[C@H]2[C@H](CO)O1)NCc1ccc(Cl)cc1`: “inactive”.
Under `O=C(/C=C/c1ccccc1)Nc1cccc(C(=O)O)c1` stands “inactive”; under `Cc1ccc(S(=O)(=O)Nc2ccc3c(c2)C(=O)N([C@@H](C)CO)C[C@H](C)[C@@H](CN(C)C(=O)Nc2cccc4ccccc24)OCCCC[C@@H](C)O3)cc1`, “inactive”.
As to `N#C[C@H]1[C@H](c2ccc(C#CC3CCCC3)cc2)[C@@H](CO)N1C(=O)Nc1ccc(F)cc1`, the result was inactive.
The same measure for `O=C(NCCc1ccccc1)c1ccc2c(c1)OCCCO2`: “inactive”.
The same measure for `COc1ccc(S(=O)(=O)Nc2ccc3c(c2)CC(=O)N([C@@H](C)CO)C[C@@H](C)[C@@H](CN(C)Cc2ccc(-c4ccccc4)cc2)O3)cc1`: “inactive”.
For the compound `C[C@H](CO)N1C[C@H](C)[C@@H](CN(C)Cc2ccc(C(F)(F)F)cc2)OCCCC[C@H](C)Oc2ccc(NS(=O)(=O)c3ccc(F)cc3)cc2C1=O`, the call was inactive.
For the compound `O=C1/C(=C/c2ccccc2)SC(=S)N1CC(=O)N1CCCCC1c1cccnc1` (stereo unspecified), the compound was classed as inactive.
The same measure for `C[C@H](CO)N1C[C@H](C)[C@@H](CN(C)Cc2ccc(C(F)(F)F)cc2)Oc2ccc(NS(=O)(=O)c3ccccc3)cc2CC1=O`: “inactive”; for `C[C@H](CO)N1C[C@H](C)[C@@H](CN(C)Cc2ccc(C(F)(F)F)cc2)Oc2ccc(NS(=O)(=O)c3ccc(Cl)cc3)cc2CC1=O`: “inactive”; for `N#C[C@H]1[C@@H](c2ccc(C#Cc3cccc(F)c3)cc2)[C@@H](CO)N1C(=O)C1CCCC1`: “inactive”.
As to `N#C[C@H]1[C@@H](c2ccc(C#CC3CCCCC3)cc2)[C@@H](CO)N1S(=O)(=O)c1ccccc1`, the result was inactive.
Under `C[C@@H]1CN([C@@H](C)CO)S(=O)(=O)c2ccc(C#Cc3ccncc3)cc2O[C@H]1CN(C)C(=O)Nc1ccc2c(c1)OCO2` stands “inactive”; under `C[C@@H]1CN([C@H](C)CO)C(=O)CCCn2cc(nn2)CO[C@H]1CN(C)C(=O)Nc1ccc(-c2cccs2)cc1`, “inactive”; under `C[C@@H]1CN([C@@H](C)CO)S(=O)(=O)c2ccc(C#C[C@@H](C)O)cc2O[C@H]1CN(C)Cc1ccc(-c2ccccc2)cc1`, “inactive”.
For the compound `COc1cccc(C#Cc2ccc([C@@H]3[C@@H](C#N)N(C(=O)C4CCCCC4)[C@H]3CO)cc2)c1`, the compound was called inactive.
As for `N#C[C@@H]1[C@@H](c2ccc(C#Cc3ccccc3F)cc2)[C@H](CO)N1C(=O)C1CCCCC1`, the compound was called inactive.
The same measure for `Cc1ccccc1OCC(=O)Nc1cccc(C(=O)O)c1`: “inactive”; for `N#C[C@@H]1[C@H](c2ccc(C#Cc3ccc(F)cc3)cc2)[C@@H](CO)N1C(=O)Nc1ccc(F)cc1`: “inactive”.
Turning to `C[C@H](CO)N1C[C@H](C)[C@@H](CN(C)S(=O)(=O)c2ccc(-c3ccccc3)cc2)OCc2cn(nn2)CCCC1=O`, the call was inactive.
